Laboratory results from the supplement of paper PMC9694430.
Counter-ions that a name gives are not always drawn.

Assays:
Experiment in all cases: thermal shift delta Tm vs DMSO control; higher = stronger stabilization (binding)
Details in all cases: 12.5 µM; protein concentration 2 µM
[1] = system: LOC_OS01G57100-cb003
Summary of the method: (§1)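 Compounds dissolved in DMSO were added to purified rice kinase domain constructs, which had been expressed in E. coli, for differential scanning fluorimetry. Each well held 19.5 μl of 2 μM kinase in 100 mM potassium phosphate pH 7.5, 150 mM NaCl, 10% glycerol and 5 × SYPRO Orange. Fluorescence was followed from 25°C to 95°C at a rate of 0.05°C/s. Shifts in Boltzmann-fitted melting temperature are triplicate means relative to DMSO-only protein.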

[2] = system: LOC_OS01G60330-cb001
Summary of the method: as §1

[3] = system: LOC_OS01G60700-cb002
Summary of the method: as §1

[4] = system: LOC_OS01G63280-cb003
Summary of the method: as §1

[5] = system: LOC_OS01G67340-cb003
Summary of the method: as §1

[6] = system: LOC_OS01G70970-cb002
Summary of the method: as §1

[7] = system: LOC_OS02G07810-cb001
Summary of the method: as §1

[8] = system: LOC_OS02G08530-cb003
Summary of the method: as §1

[9] = system: LOC_OS02G14120-cb001
Summary of the method: as §1

[10] = system: LOC_OS02G17970-cb001
Summary of the method: as §1

[11] = system: LOC_OS02G45750-cb003
Summary of the method: as §1

[12] = system: LOC_OS02G54510-cb004
Summary of the method: as §1

[13] = system: LOC_OS03G04050-cb001
Summary of the method: as §1

[14] = system: LOC_OS03G12390-cb001
Summary of the method: as §1

[15] = system: LOC_OS03G27990-cb004
Summary of the method: as §1

[16] = system: LOC_OS03G50450-cb001
Summary of the method: as §1

[17] = system: LOC_OS03G50810-cb003
Summary of the method: as §1

[18] = system: LOC_OS04G35114-cb001
Summary of the method: as §1

[19] = system: T1, LOC_OS04G38480-cb003
T1 sequence (whole entry): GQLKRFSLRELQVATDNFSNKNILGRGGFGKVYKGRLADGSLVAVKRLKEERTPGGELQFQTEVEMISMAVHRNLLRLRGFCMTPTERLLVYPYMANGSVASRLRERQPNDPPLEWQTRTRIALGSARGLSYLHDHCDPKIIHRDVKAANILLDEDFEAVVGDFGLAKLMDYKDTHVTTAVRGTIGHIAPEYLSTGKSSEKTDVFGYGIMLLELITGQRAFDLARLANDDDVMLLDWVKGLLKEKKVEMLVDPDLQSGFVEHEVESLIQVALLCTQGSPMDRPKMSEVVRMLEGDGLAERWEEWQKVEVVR
Summary of the method: as §1

[20] = system: T2, LOC_OS04G41100-cb001
T2 sequence (whole entry): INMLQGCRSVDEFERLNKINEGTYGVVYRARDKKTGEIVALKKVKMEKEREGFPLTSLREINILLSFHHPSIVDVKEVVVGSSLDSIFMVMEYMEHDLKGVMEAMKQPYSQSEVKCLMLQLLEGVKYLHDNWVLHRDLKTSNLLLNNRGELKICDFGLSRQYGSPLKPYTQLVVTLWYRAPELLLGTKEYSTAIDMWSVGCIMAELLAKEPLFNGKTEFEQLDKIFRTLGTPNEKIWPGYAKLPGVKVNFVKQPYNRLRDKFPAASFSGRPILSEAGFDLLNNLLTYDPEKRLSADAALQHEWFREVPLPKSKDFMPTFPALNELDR
Summary of the method: as §1

Structure (SMILES) | thermal shift delta Tm [1] [°C] | thermal shift delta Tm [2] [°C] | thermal shift delta Tm [3] [°C] | thermal shift delta Tm [4] [°C] | thermal shift delta Tm [5] [°C] | thermal shift delta Tm [6] [°C] | thermal shift delta Tm [7] [°C] | thermal shift delta Tm [8] [°C] | thermal shift delta Tm [9] [°C] | thermal shift delta Tm [10] [°C] | thermal shift delta Tm [11] [°C] | thermal shift delta Tm [12] [°C] | thermal shift delta Tm [13] [°C] | thermal shift delta Tm [14] [°C] | thermal shift delta Tm [15] [°C] | thermal shift delta Tm [16] [°C] | thermal shift delta Tm [17] [°C] | thermal shift delta Tm [18] [°C] | thermal shift delta Tm [19] [°C] | thermal shift delta Tm [20] [°C]
C[C@H](Nc1ncnc2nc[nH]c12)c1cc2cccc(Cl)c2c(=O)n1-c1ccccc1 [Duvelisib (IPI-145, INK1197)] | -0.45 | 0.3 | 1.43 | 0.2 | 0.06 | 0.33 | 0.73 | 0.77 | 0.47 | 0.68 | -1.36 | 2.02 | -0.19 | -0.34 | -0.31 | 0.38 | 0.72 | -1.37 | 0.01 | 0.58
COc1cc(C(=O)N2CCC(N3CCN(C)CC3)CC2)ccc1Nc1ncc2c(n1)N(C)c1ccccc1C(=O)N2C | 0.21 | 0.56 | 0.5 | -0.2 | 0.17 | 0.15 | 0.46 | 1.92 | 1.72 | 0.35 | 1.73 | 0.29 | 0.41 | 3.59 | 0.46 | 0.37 | 0.68 | 0.65 | 3.81 | 0.27
Cc1ccc(NC(=O)c2cccc(C(C)(C)C#N)c2)cc1Nc1ccc2ncn(C)c(=O)c2c1 | 2.69 | 0.66 | 1.2 | 3.69 | 0.79 | 0.4 | 1.74 | 0.95 | 1.71 | 1.2 | 1.15 | 1.43 | 0.45 | 0.66 | 0.38 | 0.1 | 0.54 | 0.51 | 0.88 | 0.24
CNC(=O)c1ccc(Nc2ncc(C(F)(F)F)c(NCc3nccnc3N(C)S(C)(=O)=O)n2)cc1 | 0.61 | 2.42 | 1.41 | 0.96 | 1.45 | 7.62 | 0.24 | 2.72 | 6.02 | 0.65 | 9.52 | 1.99 | 0.04 | 5.45 | 3.54 | 2.16 | 4.32 | 5.66 | 2.85 | 1.45
O=C(O)[C@]1(Cc2cccc(Nc3nccs3)n2)CC[C@@H](Oc2cccc(Cl)c2F)CC1 | 5.7 | 1.72 | -1.18 | 0.43 | 3.34 | 9.45 | 0.53 | 5.62 | 13.5 | 0.24 | 1.57 | 4.63 | 0.19 | 7.89 | 0.23 | 1.68 | 2.52 | 9.74 | 4.53 | 0.24
Cc1cn(-c2cc(NC(=O)c3ccc(C)c(Nc4nccc(-c5cnccn5)n4)c3)cc(C(F)(F)F)c2)cn1 [Radotinib] | 1.49 | 1.07 | 1.39 | 0.63 | 0.48 | 0.3 | 1.04 | 0.67 | 1.36 | 1.82 | 0.73 | 1.99 | 0.36 | 0.26 | 0.23 | -0.11 | 0.14 | 0.13 | 1.4 | 0.41
O=C(Nc1cccc(Cl)c1)Nc1ncc(CCNc2ncnc3ccsc23)s1 [SNS-314 Mesylate] | 2.62 | 3.98 | 1.44 | 2.76 | 0.53 | 1.48 | 2.27 | 2.1 | 4.25 | 1.27 | 0.93 | 0.38 | 1.02 | 1.77 | 0.36 | 0.82 | 0.75 | 1.73 | 2.48 | 1.12
Cc1ccc(S(=O)(=O)/C=C/C#N)cc1 | 3.66 | -1.26 | -1.01 | -3.09 | -0.5 | -2.73 | 0.83 | 1.24 | -1.26 | 0.99 | -0.28 | 1.4 | 0.67 | -0.03 | -0.15 | 0.08 | -1.25 | 0.08 | 0.47 | -0.67
CNC(=O)c1cc(Oc2ccc(NC(=O)Nc3ccc(Cl)c(C(F)(F)F)c3)c(F)c2)ccn1 [Regorafenib (BAY 73-4506)] | 0.31 | 0.62 | 0.77 | 1.71 | -0.62 | 0.36 | 0.73 | 0.93 | -0.11 | 0.55 | 0.96 | 0.56 | 0.64 | 0.1 | 0.17 | 0.33 | 0.11 | 0.48 | 0.48 | 0.52
CCCCCCCCCCCCc1ccc(S(=O)(=O)Nc2nncs2)cc1 | 2.08 | 0.81 | 0.86 | 0.54 | -1.07 | 0.27 | 1.33 | 0.91 | -0.22 | 0.86 | -1.65 | -0.17 | 0.7 | -0.22 | 0.29 | -0.07 | -0.06 | 0.41 | 0.58 | 0.45
O=C1NC(=O)C(=Cc2ccc(-c3ccc(F)cc3)o2)S1 (stereo in doubt) | 3.43 | 0.21 | 0.92 | 0.52 | 1.18 | 0.36 | 1.67 | 1.15 | 0.34 | 1.28 | 0.93 | 0.18 | 0.6 | 0.59 | 0.53 | 0.23 | 0.29 | 1.05 | 0.83 | 0.69
